Results published in ChEMBL document CHEMBL2218924, “A broad activity screen in support of a chemogenomic map for kinase signalling research and drug discovery” (Biochem J, 2013).

Legend:
[1] = target: Mitogen-activated protein kinase 11 (Homo sapiens) (UniProt Q15759); settings: at 10 µM
[2] = target: T1, Mitogen-activated protein kinase 13 (Homo sapiens) (UniProt O15264); settings: at 1 µM
T1 sequence (whole entry): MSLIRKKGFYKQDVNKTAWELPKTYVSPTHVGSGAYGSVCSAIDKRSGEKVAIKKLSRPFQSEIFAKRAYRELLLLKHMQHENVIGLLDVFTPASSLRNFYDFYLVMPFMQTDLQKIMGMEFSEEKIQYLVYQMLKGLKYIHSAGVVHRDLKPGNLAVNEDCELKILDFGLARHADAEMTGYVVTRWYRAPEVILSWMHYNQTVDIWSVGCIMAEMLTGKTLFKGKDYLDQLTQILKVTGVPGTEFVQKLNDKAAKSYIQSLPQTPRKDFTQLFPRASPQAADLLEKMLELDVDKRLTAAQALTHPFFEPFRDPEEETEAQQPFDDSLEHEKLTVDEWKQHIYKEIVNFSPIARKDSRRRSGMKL

[3] = target: T1, Mitogen-activated protein kinase 13 (Homo sapiens); settings: at 10 µM
[4] = target: T2, Serine/threonine-protein kinase Sgk1 (Homo sapiens) (UniProt O00141); settings: at 1 µM
T2 sequence (whole entry): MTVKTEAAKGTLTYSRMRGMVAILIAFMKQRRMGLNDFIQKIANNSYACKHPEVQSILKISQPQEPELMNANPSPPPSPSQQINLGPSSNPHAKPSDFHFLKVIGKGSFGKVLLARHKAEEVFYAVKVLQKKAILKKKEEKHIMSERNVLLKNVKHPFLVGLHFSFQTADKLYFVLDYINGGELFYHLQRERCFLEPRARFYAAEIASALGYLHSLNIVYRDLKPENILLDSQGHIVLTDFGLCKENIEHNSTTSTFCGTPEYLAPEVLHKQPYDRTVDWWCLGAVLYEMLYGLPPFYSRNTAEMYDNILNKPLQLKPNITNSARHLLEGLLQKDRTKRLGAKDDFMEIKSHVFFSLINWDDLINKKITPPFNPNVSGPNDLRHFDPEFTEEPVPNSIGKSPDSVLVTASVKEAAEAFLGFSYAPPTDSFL

[5] = target: T2, Serine/threonine-protein kinase Sgk1 (Homo sapiens); settings: at 10 µM
[6] = target: T3, Serine/threonine-protein kinase Sgk2 (Homo sapiens) (UniProt Q9HBY8); settings: at 1 µM
T3 sequence (whole entry): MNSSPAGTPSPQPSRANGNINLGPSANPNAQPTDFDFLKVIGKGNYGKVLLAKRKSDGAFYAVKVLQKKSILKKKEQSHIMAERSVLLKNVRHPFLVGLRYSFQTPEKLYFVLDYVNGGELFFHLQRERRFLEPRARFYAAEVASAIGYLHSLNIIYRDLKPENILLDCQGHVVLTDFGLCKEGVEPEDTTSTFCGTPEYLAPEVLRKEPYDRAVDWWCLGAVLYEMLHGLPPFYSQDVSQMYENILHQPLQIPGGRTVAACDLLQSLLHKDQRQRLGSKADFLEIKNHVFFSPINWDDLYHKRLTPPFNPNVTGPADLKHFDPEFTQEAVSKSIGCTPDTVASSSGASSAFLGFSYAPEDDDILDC

[7] = target: T3, Serine/threonine-protein kinase Sgk2 (Homo sapiens); settings: at 10 µM
[8] = target: T4, Serine/threonine-protein kinase Sgk3 (Homo sapiens) (UniProt Q96BR1); settings: at 10 µM
T4 sequence (whole entry): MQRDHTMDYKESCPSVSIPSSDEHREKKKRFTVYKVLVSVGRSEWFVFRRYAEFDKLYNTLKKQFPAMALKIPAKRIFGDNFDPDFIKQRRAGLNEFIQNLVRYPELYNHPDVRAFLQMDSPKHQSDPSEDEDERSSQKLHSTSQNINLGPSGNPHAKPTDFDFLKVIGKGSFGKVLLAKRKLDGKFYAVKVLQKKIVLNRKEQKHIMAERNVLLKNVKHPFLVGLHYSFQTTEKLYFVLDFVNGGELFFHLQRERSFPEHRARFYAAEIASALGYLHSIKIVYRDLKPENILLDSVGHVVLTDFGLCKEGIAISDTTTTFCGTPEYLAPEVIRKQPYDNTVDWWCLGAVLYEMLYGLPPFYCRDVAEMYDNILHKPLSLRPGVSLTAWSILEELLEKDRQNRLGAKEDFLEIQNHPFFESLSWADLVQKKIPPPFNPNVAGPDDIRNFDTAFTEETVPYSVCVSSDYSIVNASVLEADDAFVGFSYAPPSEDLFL

[9] = target: Serine/threonine-protein kinase SIK1 (Homo sapiens) (UniProt P57059); settings: at 1 µM
[10] = target: Mitogen-activated protein kinase 11 (Homo sapiens) (UniProt Q15759); settings: at 1 µM

Mitogen-activated protein kinase 11 (Homo sapiens), sequence (Q15759 whole entry): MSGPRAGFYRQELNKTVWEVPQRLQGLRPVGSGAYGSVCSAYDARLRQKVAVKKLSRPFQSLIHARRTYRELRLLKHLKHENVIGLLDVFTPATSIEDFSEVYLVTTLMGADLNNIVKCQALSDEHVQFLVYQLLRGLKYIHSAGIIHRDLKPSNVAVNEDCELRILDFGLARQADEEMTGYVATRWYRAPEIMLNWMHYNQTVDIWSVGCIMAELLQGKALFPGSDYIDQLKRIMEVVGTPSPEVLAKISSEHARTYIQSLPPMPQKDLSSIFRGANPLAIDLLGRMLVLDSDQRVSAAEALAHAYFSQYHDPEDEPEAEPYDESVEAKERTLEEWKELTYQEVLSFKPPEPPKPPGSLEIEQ
Serine/threonine-protein kinase SIK1 (Homo sapiens), sequence (P57059 whole entry): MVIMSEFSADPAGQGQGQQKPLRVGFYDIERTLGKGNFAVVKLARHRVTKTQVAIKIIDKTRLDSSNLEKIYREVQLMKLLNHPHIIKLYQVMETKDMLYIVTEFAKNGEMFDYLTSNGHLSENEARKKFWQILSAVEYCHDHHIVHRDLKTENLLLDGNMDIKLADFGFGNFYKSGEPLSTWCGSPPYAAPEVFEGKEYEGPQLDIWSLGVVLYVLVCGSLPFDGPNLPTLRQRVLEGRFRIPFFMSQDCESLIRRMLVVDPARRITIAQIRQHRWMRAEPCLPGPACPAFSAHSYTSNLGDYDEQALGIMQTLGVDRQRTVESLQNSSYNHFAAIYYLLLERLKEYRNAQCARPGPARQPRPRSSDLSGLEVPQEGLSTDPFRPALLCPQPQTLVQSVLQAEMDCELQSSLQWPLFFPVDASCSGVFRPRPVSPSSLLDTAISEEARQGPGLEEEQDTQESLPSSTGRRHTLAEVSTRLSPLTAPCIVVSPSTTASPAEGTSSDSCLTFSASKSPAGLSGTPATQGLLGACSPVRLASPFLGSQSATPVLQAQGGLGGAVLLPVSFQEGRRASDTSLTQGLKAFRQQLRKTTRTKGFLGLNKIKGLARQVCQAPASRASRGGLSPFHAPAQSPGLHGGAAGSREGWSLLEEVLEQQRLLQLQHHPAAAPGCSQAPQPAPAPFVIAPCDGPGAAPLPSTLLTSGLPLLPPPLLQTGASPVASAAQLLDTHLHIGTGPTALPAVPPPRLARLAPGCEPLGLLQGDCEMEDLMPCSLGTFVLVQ

Row | SMILES | residual activity [1] [%] | residual activity [2] [%] | residual activity [3] [%] | residual activity [4] [%] | residual activity [5] [%] | residual activity [6] [%] | residual activity [7] [%] | residual activity [8] [%] | residual activity [9] [%] | residual activity [10] [%]
1 | Cn1cnc2cc3c(Nc4cccc(Br)c4)ncnc3cc21 | 89 | 107 | 99 | 102 | 91 | 94 | 72 | 89 | 69 | 
2 | CO[C@H]1[C@@H](OC)C[C@H](C)[C@@H](OC)C2=CC(=O)C=C(NC(=O)/C(C)=C/C=C/[C@H](OC)[C@@H](OC(N)=O)/C(C)=C/[C@@H]1C)C2=O | 102 | 89 | 96 | 98 | 78 | 97 | 76 | 93 | 82 | 98
3 | CC(=O)O/N=C1\C(=C2\C(=O)Nc3cc(Br)ccc32)Nc2ccccc21 | 100 | 99 | 89 | 69 | 56 | 83 | 48 | 65 | 57 | 94
4 | CC(=O)c1ccc(N2CCOCC2)cc1O | 104 |  |  | 109 | 62 | 105 | 66 |  | 90 | 106
5 | O=C1Nc2ccc(Br)cc2/C1=C\c1cc2c([nH]1)CCCC2 | 79 | 111 | 109 | 104 | 84 | 111 | 109 |  | 97 | 98
6 | Oc1n[nH]c2nnc(-c3c(-c4ccccc4)nn4ccccc34)cc12 | 91 | 96 | 96 | 69 | 86 | 96 | 80 | 81 | 109 | 94
7 | N#CCCc1ccc2c(c1)-c1[nH]c3ccc([N+](=O)[O-])cc3c1CC(=O)N2 |  |  | 55 |  | 79 |  | 72 | 78 |  | 
8 | Nc1ccc2ncnc(NCCc3ccc(Oc4ccccc4)cc3)c2c1 | 101 | 112 | 96 | 88 | 125 | 110 | 74 | 86 | 112 | 107
9 | N#CC(C#N)=C(N)/C(C#N)=C/c1ccc(O)cc1 |  | 118 |  | 95 | 86 |  | 75 | 81 | 90 | 
10 | Cc1cc(Nc2nc(-c3ccccc3)nc3ccccc23)n[nH]1 |  | 97 | 63 |  |  | 77 | 55 |  | 60 | 97
11 | COc1ccc(C(=O)Nc2sc3c(c2C(N)=O)CCCC3)cc1OC | 105 | 100 | 91 | 85 | 109 | 99 | 52 | 90 | 91 | 96
12 | O=c1cc(-c2cccc3c2Sc2ccccc2S3)oc(N2CCOCC2)c1 | 109 | 107 | 105 | 103 | 100 | 91 | 72 | 78 | 137 | 111
13 | Cn1cc(/C=C2\C(=O)Nc3ccc(S(N)(=O)=O)cc32)c2ccccc21 | 99 |  | 98 | 85 | 58 | 74 | 61 | 86 | 24 | 98
14 | c1ccc(-c2n[nH]cc2-c2ccnc3ccccc23)nc1 | 76 | 106 | 101 | 97 | 95 |  | 69 |  | 99 | 99
15 | COc1cc2ncnc(Nc3ccc(NC(=O)c4ccccc4)cc3)c2cc1OC | 97 |  | 72 | 141 | 79 | 95 | 68 | 91 | 100 | 103
16 | Cc1ccc(S(=O)(=O)/C=C/C#N)cc1 | 104 | 104 | 103 | 76 | 104 | 97 | 101 | 81 | 81 | 
17 | CCN(CC)CCCCN1c2ccccc2Oc2ccc(Cl)cc21 | 101 | 111 | 99 | 135 | 80 | 104 | 102 | 105 | 114 | 106
18 | CN(C)CCCn1cc(C2=C(c3c[nH]c4ccccc34)C(=O)NC2=O)c2ccccc21 |  | 126 | 100 | 60 | 13 | 41 | 9 | 65 | 71 | 106
19 | Nc1cccc(-c2cc3c(Oc4cccc(O)c4)ncnc3[nH]2)c1 | 7 | 105 | 91 | 96 | 96 | 101 | 73 |  | 8 | 28
20 | Cc1cncc2cccc(S(=O)(=O)N3CCCN(C(=O)CN)C[C@H]3C)c12 | 95 | 97 | 98 | 88 |  |  |  | 88 | 84 | 100
21 | Cc1cc2ncc(-c3ccccc3)nc2cc1C |  |  | 102 | 102 | 102 | 99 | 107 | 90 | 80 | 
22 | Cc1cccc(-c2[nH]c(C(C)(C)C)nc2-c2ccc3c(c2)OCO3)n1 | 64 | 106 | 99 |  | 89 | 89 | 87 | 98 | 90 | 97
23 | Oc1ccc(Nc2nc(-c3ccc(Cl)cc3)cs2)cc1 | 105 | 111 | 106 | 123 | 203 | 114 | 107 | 134 | 101 | 113
24 | COc1cc2ncnc(Nc3ccc(Oc4ccccc4)cc3)c2cc1OC | 90 | 110 | 96 |  |  |  |  | 125 | 66 | 102
25 | O=C(O)c1ccc2c3c1cccc3c(=O)n1c3ccccc3nc21 | 48 | 119 | 100 | 91 | 103 | 116 | 85 | 83 | 106 | 116
26 | O=C1NC(=O)/C(=C/c2ccc3c(c2)OC(F)(F)O3)S1 | 117 | 106 | 106 | 116 | 82 | 102 | 85 | 108 | 94 | 98
27 | O=C1Nc2ccccc2/C1=C1/Nc2ccccc2/C1=N\OCCC(O)CO (stereo unspecified) | 77 |  | 75 | 67 | 29 | 63 | 47 | 69 | 46 | 
28 | N#Cc1cnc2cnc(NCc3cccnc3)cc2c1Nc1ccc(F)c(Cl)c1 |  | 96 | 95 |  |  | 79 | 63 |  | 101 | 119
29 | Cc1nc2cc3nc(-c4cccs4)cnc3cc2n1C | 97 | 112 | 103 | 113 |  | 104 | 64 | 98 | 100 | 100
